In PubChem BioAssay AID1347416 (National Center for Advancing Translational Sciences (NCATS), 2020) one finds Potency data, which are given here for 56 compounds.

Among all 4,100 compounds or so, about 1,600 (39%) were called active. Inconclusive results (about 25%) are left out. Calls come from the whole dose curve; as a rule, active = well fitted inhibition curve with a large enough effect; inconclusive = small, poorly fitted or top-dose-only effect; inactive = no such curve, though single readings can be large or run the other way. The list shows a part of the results.
Potency is the fitted concentration of half-maximal effect.

A short description of this assay: qHTS Validation assay for Inhibitors of Plasmodium falciparum Dd2 growth in vitro. Note: nearly all actives have a fitted effect of over 70% in size. As to conditions: P. falciparum Dd2 in RBCs, SYBR Green growth, 72 h; series mostly up to 28.7 µM. The method, boiled down: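 P. falciparum Dd2-infected red blood cells (2.5% hematocrit, 0.3% parasitemia) grown 72 h at 37 °C under 5% O2 with compounds in a titration, 29 uM to 0.5 nM final. Growth read as SYBR Green-1 fluorescence after ~16 h lysis; artesunate 300 nM as positive control.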
For `F[C@@H]1CN(CC2CC2)C[C@@H]1OCc1nc2ccccc2o1`, the Potency entry was “inactive”. In the case of `O=C(c1cnn2c(C(F)F)cc(-c3ccccc3)nc12)N1CCCCC1c1cccnc1` (stereo unspecified), the Potency is 8.41 µM (active). For `COC(=O)c1ccc(CN2C(=O)[C@@H]3C[C@@H](O)CN3C3(CN(Cc4ccc(F)cc4)C3)C2=O)cc1`, the Potency result is “inactive”.

Turning to `O=C(NCc1ccccc1)c1ccccc1OC1CN(Cc2ccc(O)c(F)c2)C1`, the Potency was 15 µM (active). The value for `CCOc1nc(N=C(N)N)nc2c(C)cccc12` was 10.6 µM (active); that for `Cc1ccc(C)c(N=Nc2nc3ccccc3n2C)c1` was 0.299 µM (active); that for `O=C(Nc1cccnc1)c1cc(-c2cccnc2)nc2ccc(Br)cc12` was 2.66 µM (active). The value for `COc1ccc(O)c(-c2cc(-c3cccs3)[nH]n2)c1` was “inactive”.

Regarding `CN(CC(=O)Nc1cccc(F)c1)C(=O)c1ccc(-c2cccc(C(F)(F)F)c2)o1`, the Potency was 0.668 µM (active).

Turning to `CCCCCCNC(=O)Cc1csc2nc(C)c(-c3cc(C)n(-c4cccc(C)c4)n3)c(=O)n12`, the Potency is 15 µM (active). As to `COc1ccc([S+](=O)([O-])N2CCC(N3Cc4cccn4C3=O)CC2)cc1`, the Potency result is “inactive”. Consider `C=C(C)COc1ccc(-c2ncncc2-c2ccc(Br)cc2)c(O)c1`, for which the Potency entry is “inactive”. Take `CCOC(=O)c1nnn(-c2nonc2-n2cccc2)c1CN1CCC(C(=O)OCC)CC1`: the Potency was 4.73 µM (active).

`CN(C)c1ccc2ncc(Nc3ccc(Oc4ccccc4)cc3)n2n1`: the Potency was 8.63 µM (active).

In the case of `Cc1ccc(NC(=O)Cn2cccc2-c2nc(-c3ccccc3)no2)c(C)c1`, the Potency entry is “inactive”. The value for `CCOC(=O)c1ccc2c(c1)[C@@H]1C=CC[C@@H]1[C@H](c1cccc(OC)c1OC)N2` was 2.66 µM (active). The value for `CC(=O)NCCc1ncc(C)n1C1CCCCCC1` was “inactive”; that for `Cc1ccc(C)c(-c2[nH]ncc2CN2CCCC(CO)(CCc3ccccc3)C2)c1` (stereo unspecified) was “inactive”. The value for `COC(=O)c1c(-c2c(Cl)cccc2Cl)noc1NC(=O)NN1CCCCC1` was 2.37 µM (active); that for `COc1ccc(NC(=O)CN(C)C(=O)c2oc3c(ccc4ccccc43)c2C)cc1` was 0.531 µM (active).

Consider `COc1ccc(C(=O)N[C@@H]2CCC[C@@H]2C(=O)NC(C)C)cc1`, for which the Potency entry is “inactive”.

As to `CCn1c(/C=C/c2cc(Br)ccc2O)nc2ccccc2c1=O`, the Potency was 4.22 µM (active). Then `O=C1NC2(CCN(Cc3ccc(C(F)(F)F)cc3)CC2)COc2ccccc21`, with 8.41 µM (active); and `COc1ccc2nc3oc(C(=O)NCc4cccs4)cc3cc2c1`, with “inactive”; and `COc1ccc(-c2cc(N3CCN(C(=O)c4c[nH]c5ccccc45)CC3)n[nH]2)cc1`, with 15 µM (active). With `COCc1ccc2c(c1)c(OC(C)(C)C(=O)N1CCN(CCO)CC1)nn2Cc1ccccc1`, the Potency was 9.44 µM (active). Then `COc1cccc(Cn2c(Oc3ccccc3)nc3c2c(=O)n(C)c(=O)n3C)c1`, with 4.73 µM (active). Consider `Cc1ccc(NC(=O)CCSc2nc(-c3ccco3)cc(C(F)(F)F)n2)cc1F`, for which the Potency result is “inactive”. Then `Cc1ccc(C)c(NC(=O)CN(C)C(=O)c2ccc(-c3ccc(Cl)cc3)o2)c1`, with 4.73 µM (active); and `O=C(Nc1ccc(N2CCCCC2)c(Cl)c1)c1ncn[nH]1`, with 4.73 µM (active); and `Cc1ccsc1C(=O)N1CC(Oc2ccc(-c3nc(-c4ccccc4)no3)cc2)C1`, with “inactive”. Then `O=C(Cn1ccc2cc(S(=O)(=O)N3CCCCCC3)ccc21)NCCc1ccc(Cl)cc1`, with “inactive”. The value for `O=C(Nc1nc(-c2ccccn2)cs1)Nc1ccc(F)cc1F` was 5.31 µM (active); that for `O=C(Nc1nc2c(F)cccc2s1)c1ccc(S(=O)(=O)N2CCCc3ccccc32)cc1` was “inactive”. As for `CN(C)CCCNc1c2ccccc2nc2ccccc12`, the Potency was 4.22 µM (active). The value for `C#Cc1ccc(C(=O)Nc2ccc(N3CCC(C)CC3)c(C(N)=O)c2)cc1` was 6.68 µM (active); that for `CCCN(CC1CC1)C(=O)[C@@H]1COCC(=O)N1Cc1ccccc1` was “inactive”. The value for `COc1ccccc1N1CCN([C@H]2[C@@H]3OC[C@@H](O3)[C@@H](NCc3ccc(-c4ccccc4)cc3)[C@@H]2O)CC1` was 15 µM (active); that for `Cc1ccc(-c2nnc(Nc3ccc(O)cc3)c3ccccc23)cc1S(=O)(=O)N1CCN(C)CC1` was 6.68 µM (active); that for `CSc1cccc(Nc2nc3c(S(=O)(=O)c4ccccc4)nnn3c3ccc(Cl)cc23)c1` was 1.88 µM (active). The value for `COc1ccc(OC)c(C2CCN(c3ncncn3)C2)c1` (stereo unspecified) was “inactive”; that for `Cc1ccc(-c2nc(NC(=O)c3cc(C(C)(C)C)nn3C)sc2C)cc1Cl` was 10.6 µM (active); that for `Cc1ccccc1-n1c(SCC(=O)Nc2ccc(Cl)cc2Cl)nc(O)cc1=O` was “inactive”.

`COc1cc(-c2nc(-c3c(C)noc3C)cc3c2cc(C)n3CCN(C)C)ccn1`: the Potency is 17.2 µM (active).

With `O=C(c1ccco1)c1cn(CCOc2ccc(F)cc2)c2ccccc12`, the Potency is 6.68 µM (active).

`CC(=O)N1CCN(c2nc3c(s2)CC(C(=O)NCc2cccc(Cl)c2)CC3)CC1` (stereo unspecified): the Potency result was “inactive”.

Take `Cc1ccc2c(c1)c(C(=O)N1CCC3(CCNC(=O)CC3)CC1)nn2C`: the Potency result is “inactive”. The value for `COc1ccc(-c2noc(CCCC(=O)O)n2)cc1` was “inactive”; that for `Oc1c(C(Nc2ccccn2)c2ccccc2F)ccc2cccnc12` (stereo unspecified) was 9.44 µM (active). Then `CC(=O)C1=C(c2ccc(Cl)cc2)N(C(C)=O)n2c(nnc2C2CCCCC2)S1`, with 4.73 µM (active); and `COc1ccc(CCn2c(=N)c(C(=O)NC3CCCC3)cc3c(=O)n4cccc(C)c4nc32)cc1`, with 0.75 µM (active); and `CCSc1nc(CC(=O)NCc2ccc(S(N)(=O)=O)cc2)cs1`, with “inactive”. For `COc1ccc(-n2c(/C=C(\C)O)nc(=O)c3c(C)cc(C)nc32)cc1`, the Potency was 3.35 µM (active). The value for `COc1cncc(Nc2cnc3ccc(-c4ccc(F)cc4)nn23)c1` was 3.06 µM (active); that for `Cc1nnc(NC(=O)C2c3ccccc3C(=O)N(CC(C)C)C23CCCCC3)s1` (stereo unspecified) was 15 µM (active). The value for `CCc1noc(-c2nc(-c3ccc(OC)c(OC)c3)no2)n1` was “inactive”.
